In all, about 140,000 compounds went through this assay and about 840 (0.6%) were called active. This excerpt belongs to a sample that is enriched for actives. Unmarked numbers belong to inactive results.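 How the source made its calls: active means viability gain under doxorubicin at or above a set limit, the compound median plus 3 SD (cut at about 4.7% in these data); inactive means the rest.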
assay: protection of MRP-1-high cells against doxorubicin toxicity – H69AR cells, CellTiter-Glo, MRP-1 activator project, primary screen (AID 799); conditions: viability rescue, at 10 µM, hits give high values;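 further: MRP-1 overexpressing cells given doxorubicin 25 µM after compound pretreatment; 18-22 h compound pretreatment then 72 h with doxorubicin before readout; 0% = doxorubicin-only wells and 100% = vehicle-treated cells without doxorubicin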

Row | SMILES | viability increase
1 | COc1nc(NCc2ccc(Cl)cc2)nc(OC)n1 | 5.12% (active)
2 | Cc1cc(C(=O)OCC(=O)c2c(N)n(C)c(=O)n(C)c2=O)c(C)o1 | -2.26%
3 | O=C(COC(=O)Cc1ccc(F)cc1)Nc1cc(S(=O)(=O)N2CCOCC2)ccc1N1CCCC1 | 0.15%
4 | Cc1cc(C)cc(C(=O)N2CCN=C2SCc2ccc([N+](=O)[O-])cc2)c1 | -4.17%
5 | Cc1ccc(NC(=S)NCc2ccccc2Cl)c(C)c1 | -3.43%
6 | COc1ccc(/C=C/C(=O)Nc2c(C)nn(C)c2C)cc1COc1ccc(Br)cc1 | 7.14% (active)
7 | CCN(C(=O)COC(=O)c1c(NC(C)=O)sc(C)c1C)C1CCS(=O)(=O)C1 (centres undefined) | -2.05%
8 | Cc1c(Cl)cccc1NC(=S)NCc1ccc2c(c1)OCO2 | -4.04%
9 | CC(C)COP(=O)(c1ccc(N(C)C)cc1)C(Nc1ccccc1)c1cccnc1 (centres undefined) | -3.48%
10 | CCc1nnc(NC(=O)CCC(=O)O)s1 | 0.72%
11 | O=C(NCc1cccs1)C(=O)NCC1OCCCN1S(=O)(=O)c1ccc(F)cc1 (centres undefined) | -1.49%
12 | CCC(=O)N1CCN=C1SCc1ccc(F)cc1 | 5.28% (active)
13 | CCOc1ccc(Br)cc1CSC(=N)N | 0.81%
14 | CCc1nccn1S(=O)(=O)c1cccc([N+](=O)[O-])c1 | 1.01%
15 | Cc1c(Cl)cccc1NC(=O)CC1SC(=NCC2CCCO2)NC1=O (centres undefined) | 2.61%
16 | c1ccc2c(CSCc3nc4ccccc4[nH]3)cccc2c1 | -0.17%
17 | COC(=O)c1ccc(C(=O)Nc2cc(Cl)ccc2Cl)cc1NC(=O)c1ccccc1C | -3.01%
18 | CC(C)CNC(=O)COC(=O)/C=C/c1ccco1 | 1.16%
19 | Cc1ccn(-c2cccc(-n3ccc(C)n3)n2)n1 | 1.12%
20 | CCCc1c(C)nc2c(Br)cccc2c1Cl | 0.38%
21 | CCC1(C)Cc2c(sc3nc(SC)nc(N)c23)CO1 (centres undefined) | -0.12%
22 | Cc1ccc(C2=N/C(=C\c3ccc(OS(=O)(=O)c4ccc(C)cc4)cc3)C(=O)O2)cc1 | -1.26%
23 | FC(F)(F)c1cc(-c2ccco2)nc(NCc2ccc(Cl)cc2)n1 | -0.53%
24 | O=C(NCCNc1ccc([N+](=O)[O-])cc1)c1cccc2c(Br)cccc12 | 1.47%
25 | Clc1cccc(CN2COc3c(cc(Cl)c4cccnc34)C2)c1 | -5.22%
26 | Oc1c(C(c2ccco2)N2CCC3(CC2)OCCO3)sc2ncnn12 (centres undefined) | 0.05%
27 | O=C(N/N=C/c1ccc(Br)o1)c1cncc(Br)c1 | -1.78%

Row | SMILES | viability increase
28 | C=CCNC(=O)c1ccccc1NC(=O)c1ccc(Cl)c(S(=O)(=O)Nc2cccc(C)c2C)c1 | 5.97% (active)
29 | O=C(NCc1ccco1)C1CCCN(S(=O)(=O)c2ccccc2)C1 (centres undefined) | 0.35%
30 | Cc1[nH]n(-c2ccccc2)c(=O)c1/C=N/NC(=O)c1ccoc1C | -1.54%
31 | C/C(=N/NC(=S)Nc1ccccc1)c1ccc2c(c1)OCO2 | 7.99% (active)
32 | O=C(COc1ccc2oc3c(c2c1)CCCC3)Nc1ccccn1 | 5.27% (active)
33 | CSCCC1NC2(C(=O)Nc3ccc(Cl)cc32)[C@@H]2C(=O)N(C3CCCC3)C(=O)[C@H]12 (some centres undefined) | -3.72%
34 | O=C(Nc1ccn(Cc2ccc(F)cc2)n1)c1ccncc1 | 1.75%
35 | COCc1c(C(=O)N/N=C/C2CC=CCC2)nnn1-c1nonc1N (centres undefined) | -1.34%
36 | Cn1nnc(NC(=O)CSc2ncn[nH]2)n1 | -0.73%
37 | Cc1ccsc1C(=O)N/N=C/c1ccc([N+](=O)[O-])cc1 | 0.85%
38 | CC(C)(C)c1ccc(C(=O)CSc2ncn[nH]2)cc1 | 9.85% (active)
39 | Cn1c(=O)c(Sc2ccc(Cl)cc2)c(O)c2ccccc21 | -2.5%
40 | COc1nc(N(C)C)nc(N2CC(=O)N(CCNS(=O)(=O)c3ccc(C)cc3)C2=N)n1 | -2.66%
41 | Cc1ccc(N2C(=O)C(Cc3ccccc3)NC2=S)cc1 (centres undefined) | -0.7%
42 | Cc1ccc(C(c2sc3nc(C)nn3c2O)N2CCN(c3ccc(F)cc3)CC2)cc1 (centres undefined) | -2.22%
43 | Cc1cccc(C(=O)Nc2ccc(CC(=O)O)cc2)c1 | -0.27%
44 | COc1ccc(C(=O)Nc2ccccc2C(=O)N/N=C/c2ccccc2OC)cc1 | -3.65%
45 | COc1ccccc1C(=O)Nc1ccc(OCc2nnc3c4ccccc4c(C)nn23)cc1 | 0.29%
46 | COCC(C)n1c(C)cc(C(=O)CSc2cc(C)c3ccccc3n2)c1C (centres undefined) | 0.22%
47 | Cc1ccc(OCc2nnc(SC3CCc4ccccc4C3=O)n2C)cc1 (centres undefined) | 7.21% (active)
48 | COc1ccc(C)cc1NC(=O)CCC(=O)Nc1nnc(C(F)(F)F)s1 | 1.24%
49 | Cc1cc(NS(=O)(=O)c2ccc(NC(=S)NC(=O)c3ccc(F)cc3Cl)cc2)no1 | -2%
50 | COc1ccc(NC(=O)CCN2CCCC2)c(OC)c1 | 1.66%
51 | Cc1cc(C)c(NC(=S)N2CCCC2C(=O)O)c(C)c1 (centres undefined) | 0.6%
52 | CCC(=O)Nc1ccc(C(=O)Nc2cccc(OC)c2)cc1 | -2.62%
53 | CN1/C(=C\C(=O)c2cccnc2Cl)C(C)(C)c2ccccc21 | -0.96%
54 | Cc1cccc(CC(=O)N2CCN=C2SCc2ccc([N+](=O)[O-])cc2)c1 | -3.9%
